Bioassay records as filed in PubChem BioAssay.
IkB signaling = IkB Signaling | ABC-DLBCL IkBa-CBG/CBR dual luciferase ratio, 4 h; response scale: scaled: untreated 0%, proteasome inhibitor 100% | Potency, µM (highest dose often 57.1 µM) | 110,000 compounds, 0.04% hits | AID 445, 2006; active means well fitted curve in the direction sought with a large enough effect in the signal ratio, not every such curve was filed as active; inconclusive means small, poorly fitted or top-dose-only effect, or a change in a side signal; the % refers to the signal ratio;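 further: the direction sought is a rising ratio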
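Luminescence ratio of IκBα-fused green versus native red beetle luciferase in OCI-Ly3 cells, 4 h post-doxycycline with compound; red signal alone, scaled from basal (0%) to zero light (-100%), flagged nonspecific or cytotoxic effects.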
p53ts 39C kill = qHTS Screen for Compounds that Selectively Target Cancer Cells with p53 Mutations: Cytotoxicity of p53ts Cells at the Nonpermissive Temperature; H1299-p53A138V viability at 39C, ATP luminescence, 24 h; Potency, µM (top dose mostly 46.1 µM), usual class: cytotoxic; 130,000 compounds, 1.5% hits; further: nearly all actives have a fitted effect of over 55% in size
p53ts 32C kill = qHTS Screen for Compounds that Selectively Target Cancer Cells with p53 Mutations: Cytotoxicity of p53ts Cells at the Permissive Temperature; 130,000 compounds, 0.93% hits; H1299-p53A138V at 32C, ATP luminescence viability, 24 h; Potency, µM (series often up to 46.1 µM), hits mostly cytotoxic; further: nearly all actives have a fitted effect of over 55% in size
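Cells: H1299 p53ts (A138V), 600/well, pre-incubated 16–30 h at 37C. Cpd up to 46 uM, 24 h, 32C. Readout: ATPlite luminescence, 20 min RT. Normalization: DMSO vs tamoxifen 100 uM. AC50 by Hill equation.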
IMPase inh = qHTS Assay for Identifying the Cell-Membrane Permeable IMPase Inhibitors | inhibition (IP1 accumulation), % at 46.1 µM | 120,000 tested, under 10 active | CHO-M1 cells, IP1 accumulation, HTRF TR-FRET ratio | Inositol monophosphatase 1 (Rattus norvegicus), P97697; active means well fitted curve in the direction sought with a large enough effect in the signal ratio, not every such curve was filed as active; inconclusive means small, poorly fitted or top-dose-only effect, or a change in a side signal; inactive means no such curve, though single readings can be large or run the other way; the % refers to the signal ratio;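 further: cells stimulated with carbachol in lithium chloride buffer; higher means more IMPase inhibition seen as more IP1 and lower FRET ratio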
Target sequence (P97697 whole entry, looked up): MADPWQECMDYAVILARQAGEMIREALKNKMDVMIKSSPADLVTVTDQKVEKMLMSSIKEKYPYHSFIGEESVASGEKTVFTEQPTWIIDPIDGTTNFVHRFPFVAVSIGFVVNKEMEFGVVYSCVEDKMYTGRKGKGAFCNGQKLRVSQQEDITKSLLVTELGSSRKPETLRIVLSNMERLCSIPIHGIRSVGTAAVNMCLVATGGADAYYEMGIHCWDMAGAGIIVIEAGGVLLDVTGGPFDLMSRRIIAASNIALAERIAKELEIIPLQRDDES
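In this qHTS, compounds (final up to 46 uM) act on CHO-M1 cells that are then activated through the M1 receptor with carbachol, in pH 7.4 buffer containing 50 mM LiCl, for 30 min. IP1 accumulation is quantified by the IP-One immunoassay.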
FLuc inh = qHTS Assay for Inhibitors of Firefly Luciferase; Luciferin 4-monooxygenase (Photinus pyralis), P08659; purified firefly luciferase, luminescence, 8 min; Potency, µM (doses to about 57.1 µM), usual class: inhibitors; 72,000 compounds, 2.2% hits; further: nearly all actives have a fitted effect of over 40% in size
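Substrate buffer containing 10 uM ATP (pH 7.2 imidazole, Mg2+, KCl, detergent, BSA) is dispensed, compound pinned in, then luciferase/luciferin detector mix added. After 8 min at ambient temperature, light output is measured.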
Imprint erasure = qHTS Assay for Compounds that Induce Erasure of Genomic Imprints | mouse ES Peg3-LacZ reporter, beta-gal luminescence, 40 h | Potency, µM (highest dose often 60.7 µM), hits mostly activators | 110,000 compounds, 0.02% hits | AID 1948, 2009
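Imprint erasure is scored as LacZ activity from the silenced maternal Peg3 allele in feeder-free female ES cells cultured 40 h with LIF. Luminescence is normalized to in-plate negative controls and fitted to the Hill equation.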
Numbers stand for hits; – = inactive; ? = inconclusive; · = not tested or not shown; ! = a repeat was not active; [ ] = remark or other dose. Shown is part of a subset that was picked to be rich in hits. Unless noted, the call rests on the fitted dose curve; in most records, active means well fitted curve in the direction sought with a large enough effect; inconclusive means small, poorly fitted or top-dose-only effect, or another doubt; inactive means no such curve, though single readings can be large; an effect the other way counts as inactive or inconclusive.

SMILES	IkB signaling	p53ts 39C kill	p53ts 32C kill	IMPase inh	FLuc inh	Imprint erasure
Cc1ccc(NC(=O)Cn2c(=O)n(-c3ccc(C)cc3)c(=O)c3ccc(C(=O)NCc4ccccc4Cl)cc32)cc1	?	1.26µM	6.31µM	·	·	–[10.9 µM]
CC(C)n1cnc2cc(NCc3nc4ccccc4n3C)ccc21	–	?	?	·	13µM	–
CCCCN(C)CCCNC(=O)c1cc(-c2ccc(Br)s2)nc2ccccc12	–	12.6µM	–	·	·	–[10.9 µM]
CCC(C)C(=O)OC1C2CC3=C4CC(=O)OC(c5ccoc5)[C@]4(C)CCC3[C@@](C)(C2=O)C(CC(=O)OC)C1(C)C (stereo partly specified)	·	–	–	·	·	–
O=C(CSc1c2c(nc3ccc(Cl)cc13)CCCC2)N1CCN(C(=O)c2ccco2)CC1	?	6.31µM	?	·	–	–
CSCC[C@@H]1NC(=O)C/C=C\[C@@H](C)COC(=O)[C@@H](C)COC1=O	·	–[9.22 µM]	–[9.22 µM]	·	–[11.4 µM]	·
CC1(C)S[C@@H]2[C@H](NC(=O)[C@@H](N)c3ccc(O)cc3)C(=O)N2[C@H]1C(=O)O	–	–	–	–	–	–
CCOc1ccc(NC(=O)c2nc(S(=O)(=O)Cc3ccccc3F)ncc2Cl)cc1	?	7.9µM	14µM	·	·	–[10.9 µM]
CC1CCN(C(=O)c2ccc(NC(=O)c3nsc4ccccc34)cc2)CC1	?	?	–	·	·	–[10.9 µM]
COc1ccc(-c2cc(C(F)(F)F)nc(S(=O)(=O)CCC(=O)N3CCOCC3)n2)cc1	–	?	5µM	–	–	–
Cc1ccc(C)c(NC(=O)c2nc(S(=O)(=O)Cc3ccc(F)cc3)ncc2Cl)c1	?	4µM	?	·	·	–[10.9 µM]
O=C(CCC1CCCC1)N1CCc2c([nH]c3ccccc23)C1c1ccc(Cl)cc1 (stereo unspecified)	–	–	–	·	·	–[10.9 µM]
O=C(Nc1ccc2c(c1)OCCO2)NC1CCCCC1	?	10µM	7.9µM	–	7.9µM	–
COc1cccc(CNc2ncnc3onc(-c4ccc(F)cc4)c23)c1	–	–	–	·	·	–[10.9 µM]
Cc1ccc(OCC(=O)N2CCCc3ccccc32)cc1	·	–	–	–	·	·
Cc1ccc(OCC(=O)Nc2cccc(C)n2)c(C)c1	–	?	?	–	15.8µM	–
CCCCC(=O)Nc1c(C(=O)N2CCN(c3ccccc3)CC2)oc2ccccc12	?	16µM	–	·	·	–[10.9 µM]
Nc1c(C(=O)NCc2ccc(Cl)cc2Cl)nnn1Cc1ccc(Br)cc1	?	–	–	·	·	–[10.9 µM]
O=C(COC(=O)c1cnccn1)c1ccc(Br)cc1	–	–	–	–	–	–
COc1ccc(O)c(-c2cc(-c3cccs3)[nH]n2)c1	–	–	–	–	16µM	–
CCNC(=O)c1c(NC(=O)c2nc(S(=O)(=O)CC)ncc2Cl)sc2c1CCCC2	?	3.2µM	?	·	·	–[10.9 µM]
O=C(Cn1cnc2onc(-c3ccc(Cl)cc3)c2c1=O)Nc1ccc(F)cc1	?	?	–	·	·	–[10.9 µM]
O=C(Nc1ccc2c(c1)OCCO2)C1CCC1	–	–	–	–	–	–
Cc1nn(-c2ccc(C(=O)O)cc2)c(N)c1-c1ccccc1	?	10µM	7.9µM	–	13µM	–
CC(=O)OCC(=O)[C@@]1(O)CCC2C3CCC4=CC(=O)CC[C@]4(C)C3C(O)C[C@]21C (stereo partly specified)	·	–	–	·	·	–
SMILES	IkB signaling	p53ts 39C kill	p53ts 32C kill	IMPase inh	FLuc inh	Imprint erasure
O=C(c1cc2ccccc2o1)c1cccs1	–	–	–	–	?	–
C(=N\c1nc2ccccc2[nH]1)/c1cccs1	–	–	–	–	7.9µM	–
Cc1[nH]c2ccccc2c1-c1cc(-c2cc(-c3c(C)[nH]c4ccccc34)nc(N)n2)nc(N)n1	–[11.4 µM]	–[9.22 µM]	–[9.22 µM]	·	–[11.4 µM]	–[10.9 µM]
Cc1ccc(C)c(NS(=O)(=O)c2ccc3oc(=O)c4ncn(C)c4c3c2)c1	?	7.9µM	?	·	·	–[10.9 µM]
O=C(Nc1ccc2c(c1)OCCO2)c1ccc(NC(=O)C2CCCO2)cc1 (stereo unspecified)	–	?	?	–	13µM	–
CCN(CC)S(=O)(=O)c1cc(C(=O)Nc2ccc(Cl)cn2)ccc1C	?	?	?	–	7.9µM	–
Cc1ccc(C(=O)Nc2ccc(Cl)cn2)cc1	?	?	7.9µM	–	6.3µM	–
Cc1ccc(OCCCSc2nc(-c3ccc(C(C)(C)C)cc3)nc3cc(=O)[nH]n23)cc1C	–	20µM	?	·	·	–[10.9 µM]
COC(=O)c1c(SCC(=O)Nc2ccccc2C(F)(F)F)[nH]c2ccc(Cl)cc2c1=O	?	–	?	·	·	–[10.9 µM]
CCOc1ccccc1CN(CCc1ccc2c(c1)OCO2)Cc1cc(OC)c(OC)cc1OC	?	?	–	–	·	–[10.9 µM]
CCOc1ccc(NC(=O)c2ccc(OC)cc2)cc1	·	·	·	–	·	·
Cc1ccc(C(=O)Nc2ccc3c(c2)OCCO3)o1	·	·	·	–	·	·
Cn1c(C(=O)Nc2ccc3c(c2)OCCO3)cc2sccc21	?	13µM	13µM	–	3.2µM	–
N#Cc1c(/N=C/c2ccc(Br)s2)sc2c1CCC2	·	–	–	–	·	·
CC(C)CC(=O)Nc1ccc2oc(-c3cccnc3)nc2c1	–	?	?	–	13µM	–
COc1ccccc1-c1cc(C(F)(F)F)nc(S(=O)(=O)CCCC(=O)Nc2cc(OC)c(OC)c(OC)c2)n1	–	5µM	6.3µM	·	·	–[10.9 µM]
O=C(c1ccccc1)c1cc2ccc(O)cc2oc1=O	·	·	·	–	·	·
CCC(=O)NCCc1nc2cc(NC(=O)c3cccc(Br)c3)ccc2n1C	–	10µM	12.6µM	·	·	–[10.9 µM]
Cc1ccc2c(=O)c(C(=O)c3cccc(Cl)c3)cn(CC(=O)Nc3ccccc3C(F)(F)F)c2n1	–	–	–	·	·	–[10.9 µM]
O=C(Nc1ccc2oc(-c3cccnc3)nc2c1)c1cccnc1	–	–	–	–	–	–
C=CCc1ccccc1OCC(O)CN1CCN(C(=O)OCC)CC1 (stereo unspecified)	–	–	–	–	–	–
CN1CCN(CCC=C2c3ccccc3Sc3ccc(S(=O)(=O)N(C)C)cc32)CC1	–	16µM!	–	–	–	–
CC(CN(C)C)NC(=O)c1ccc(-n2c(=O)c(=O)[nH]c3ccccc32)cc1 (stereo unspecified)	·	–	–	·	·	·
OC[C@@H]1O[C@@H](n2cnc3c(NCc4ccco4)ncnc32)[C@H](O)[C@H]1O	–[11.4 µM]	·	·	·	–[11.4 µM]	·
Cc1cc(C(=O)COC(=O)CN(C)S(=O)(=O)c2ccc(Cl)cc2)c(C)n1CC1CCCO1 (stereo unspecified)	–	–	–	–	–	–
Cc1c(C(=O)OCC(C)(C)CN(C)C)oc2ccccc12	–	–	–	–	13µM	–
C[C@@H](C[C@H](N)C(=O)O)C(=O)O	–[11.4 µM]	–[9.22 µM]	–[9.22 µM]	·	–[11.4 µM]	–[10.9 µM]
